Twelve compounds from PubChem BioAssay (NCI) can be followed below.

Test systems include DU-145 prostate; K-562 leukemia; MALME-3M melanoma; MDA-MB-231 breast; RXF 393 renal; SF-268 CNS; SF-295 CNS; SF-539 CNS; UACC-257 melanoma; M14 melanoma.
Holding throughout (test): NCI-60 one-dose screen, 48 h (100 = growth as untreated, 0 = no growth, -100 = all killed)
What all share (conditions): 10 µM unless noted

About 83,000 compounds went through this panel and 20% of them were active in at least one assay; those are over-represented in the sample as a whole.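 Activity criterion: percent growth below 10, measured after cells in 96-well plates were exposed to a single compound concentration for 48 hours.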 Unmarked numbers belong to inactive results. The source made the active and inactive calls.

For `COc1cc2ncnc(-n3ncc4cc(NC(=O)Nc5ccc(Cl)c(Cl)c5)ccc43)c2cc1OC`, the growth in the assay on DU-145 prostate is 1.5% (active); with K-562 leukemia, 10.7%; in the assay on MALME-3M melanoma it was -44.3% (active); with MDA-MB-231 breast, -74.3% (active); in the assay with RXF 393 renal, -86.7% (active); in the assay on SF-268 CNS, -34.8% (active). The growth in the assay on SF-295 CNS is -66.8% (active); with SF-539 CNS, -70.6% (active); with UACC-257 melanoma, -10.3% (active); in the assay on M14 melanoma, -41% (active).

Regarding `CCOc1ccc2nc3ccc(Cl)cc3nc2c1`, the growth in the assay with DU-145 prostate was 92.2%; in the assay on K-562 leukemia, 52.8%; in the assay with MALME-3M melanoma, 127%; with MDA-MB-231 breast, 106%; in the assay on RXF 393 renal it was -13% (active); with SF-268 CNS, 107%. Further, the growth was 110% in the assay with SF-295 CNS, 92.7% in the assay on SF-539 CNS, 101% in the assay with UACC-257 melanoma and -100% (active) in the assay on M14 melanoma.

`CC(=O)/C(=C\c1c(-c2ccccc2)[nH]c2ccccc12)S(=O)(=O)c1ccccc1`: the growth was -18.7% (active) with DU-145 prostate; -53.4% (active) in the assay with K-562 leukemia; 62.6% with MALME-3M melanoma; 4.14% (active) with MDA-MB-231 breast; -28.2% (active) in the assay with RXF 393 renal; 7.87% (active) in the assay on SF-268 CNS. In addition, the growth in the assay on SF-295 CNS is -41.4% (active); in the assay on SF-539 CNS, -38.1% (active); with UACC-257 melanoma, -6.16% (active); in the assay with M14 melanoma, 5% (active).

In the case of `CCOC(=O)c1c(C)oc2ncnc(Nc3ccc(NC(=O)Nc4cccc(Cl)c4)cc3)c12`, the growth was 70.8% with DU-145 prostate; 67.7% in the assay with K-562 leukemia; 81.4% in the assay on MALME-3M melanoma; -18.7% (active) with MDA-MB-231 breast; 63.6% in the assay on RXF 393 renal; 86.4% in the assay on SF-268 CNS. The growth was 79.6% in the assay on SF-295 CNS, 16.6% in the assay with SF-539 CNS, 84% in the assay with UACC-257 melanoma and 48.6% with M14 melanoma.

Turning to `CCCCCCCCCCCCCCCCNC(=O)Nc1ccc(C)c(NC(=O)NCCCCCCCCCCCCCCCC)c1`, the growth with DU-145 prostate was 112%; in the assay with K-562 leukemia, 105%; in the assay with MALME-3M melanoma, 89.8%; in the assay with MDA-MB-231 breast, 89.9%; in the assay on RXF 393 renal it was 108%; with SF-268 CNS it was 114%. The growth in the assay on SF-295 CNS was 114%; with SF-539 CNS, 110%; with UACC-257 melanoma it was 105%; in the assay with M14 melanoma it was 108%.

Turning to `CCCCCCN(CCCCCC)CCC(=O)Nc1ccc(S(=O)(=O)c2ccc(NC(=O)CCN(CCCCCC)CCCCCC)cc2)cc1`, the growth in the assay with DU-145 prostate was 95.4%; in the assay on K-562 leukemia, 7.37% (active); with MALME-3M melanoma it was 96%; in the assay with MDA-MB-231 breast it was 61%; with RXF 393 renal, 83.3%; in the assay with SF-268 CNS, 80.1%. Also, the growth with SF-295 CNS was 100%; with SF-539 CNS, 94.7%; in the assay with UACC-257 melanoma, 99.8%; in the assay with M14 melanoma it was 88.9%.

Turning to `Nc1ccc(S(=O)(=O)c2ccc(NO)cc2)cc1`, the growth is 89.4% in the assay with DU-145 prostate; 91.8% in the assay on K-562 leukemia; 144% with MALME-3M melanoma; 98.3% in the assay on MDA-MB-231 breast; 53.7% in the assay with RXF 393 renal; 109% with SF-268 CNS. The growth was 106% in the assay on SF-295 CNS, 76.8% with SF-539 CNS, 106% with UACC-257 melanoma and 117% in the assay with M14 melanoma.

On to `COc1cc2c(c(OC)c1OC)C(=O)CC(c1cccc(C(=O)Nc3cccc(Br)c3)c1)O2` (stereo not given), for which the growth with DU-145 prostate was 87%; with K-562 leukemia, 49.8%; in the assay on MALME-3M melanoma, 85%; with MDA-MB-231 breast it was 63.7%; in the assay on RXF 393 renal, 88.8%; in the assay with SF-268 CNS, 73.6%. Besides, the growth in the assay on SF-295 CNS was 86.7%; in the assay with SF-539 CNS it was 86.8%; in the assay on UACC-257 melanoma it was 76.8%; in the assay on M14 melanoma, 73.1%.

On to `COc1ccc(-c2nc(SCC(C)C)nc(Nc3ccc([N+](=O)[O-])cc3)c2C#N)cc1`, for which the growth with DU-145 prostate is 107%; in the assay with K-562 leukemia, 93%; in the assay on MALME-3M melanoma, 98%; in the assay with MDA-MB-231 breast, 94.6%; in the assay on RXF 393 renal, 107%; in the assay with SF-268 CNS it was 93.2%. In addition, the growth in the assay with SF-295 CNS was 84.3%; with SF-539 CNS it was 99.8%; in the assay with UACC-257 melanoma it was 85.2%; in the assay on M14 melanoma it was 103%.

Turning to `COC(=O)C1CC(=O)N(C(=O)Nc2ccc(Cl)cc2Cl)C1` (stereo not given), the growth in the assay with DU-145 prostate was 114%; in the assay on K-562 leukemia, 92.8%; in the assay with MALME-3M melanoma, 108%; in the assay with MDA-MB-231 breast, 95.3%; with RXF 393 renal, 120%; in the assay on SF-268 CNS it was 101%. Moreover, the growth was 96.7% in the assay on SF-295 CNS, 99.6% in the assay with SF-539 CNS, 96.6% in the assay on UACC-257 melanoma and 94.1% in the assay with M14 melanoma.

With `CN(C)CCOC(=O)C(C)(C)C`, the growth in the assay on DU-145 prostate was 122%; in the assay with K-562 leukemia, 101%; in the assay on MALME-3M melanoma it was 105%; in the assay with MDA-MB-231 breast, 93.9%; in the assay with RXF 393 renal, 102%; in the assay with SF-268 CNS, 121%. Further, the growth in the assay on SF-295 CNS is 108%; with SF-539 CNS, 109%; in the assay with UACC-257 melanoma, 92.5%; in the assay with M14 melanoma it was 98.3%.

With `CCC(C)(C)c1ccc(OCCCCCCN2CCNCC2)cc1`, the growth in the assay on DU-145 prostate is 49.3%; in the assay on K-562 leukemia, -29% (active); in the assay on MALME-3M melanoma, 72%; in the assay on MDA-MB-231 breast it was 78.5%; with RXF 393 renal, 35.9%; with SF-268 CNS, 78.5%. In addition, the growth in the assay with SF-295 CNS was 84.4%; in the assay on SF-539 CNS, 61.4%; in the assay on UACC-257 melanoma, 75.9%; in the assay with M14 melanoma, 65.5%.
